Screening results deposited in PubChem BioAssay by several laboratories.
CSC inhib: cancer stem cell inhibition | cancer stem cell-like cells viability, luminescence | inhibition, % at 7.5 µM | actives 1.1% (n = 300,000); in the data active = inhibition above about 75%; inconclusive = no clear call, values can overlap the other calls; tested in HMLE shEcad cells
Calb FLC: C. albicans growth modulation with fluconazole | C. albicans CaCi-2 (fluconazole-resistant clinical isolate) + fluconazole, Alamar Blue growth, 48 h | growth inhibition, % (concentration not given with the values) | actives 0.57% (n = 300,000);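 active = growth inhibition above about 58% in most replicates, limit read from the data, passing the limit was not always enough; inconclusive = exactly half the replicates above a set limit; inactive = most replicates below a set limit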;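 also: all wells also contain fluconazole at 8 µg/ml as a sub-toxic cotreatment; 0% = median of DMSO wells and 100% = median of geldanamycin control wells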
PP5 inh: inhibitors of human protein phosphatase 5 (PP5); P53041; purified PP5c, OMFP substrate fluorescence; inhibition, % at 6.7 µM; actives 0.18% (n = 320,000); AID 1987;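 active = inhibition above the campaign's mean inhibition across all tested compounds plus 3 SD, cut at about 9.5% in these data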;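 also: 0% = DMSO only and 100% = 100 µM cantharidin control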
Target sequence (P53041 whole entry, looked up): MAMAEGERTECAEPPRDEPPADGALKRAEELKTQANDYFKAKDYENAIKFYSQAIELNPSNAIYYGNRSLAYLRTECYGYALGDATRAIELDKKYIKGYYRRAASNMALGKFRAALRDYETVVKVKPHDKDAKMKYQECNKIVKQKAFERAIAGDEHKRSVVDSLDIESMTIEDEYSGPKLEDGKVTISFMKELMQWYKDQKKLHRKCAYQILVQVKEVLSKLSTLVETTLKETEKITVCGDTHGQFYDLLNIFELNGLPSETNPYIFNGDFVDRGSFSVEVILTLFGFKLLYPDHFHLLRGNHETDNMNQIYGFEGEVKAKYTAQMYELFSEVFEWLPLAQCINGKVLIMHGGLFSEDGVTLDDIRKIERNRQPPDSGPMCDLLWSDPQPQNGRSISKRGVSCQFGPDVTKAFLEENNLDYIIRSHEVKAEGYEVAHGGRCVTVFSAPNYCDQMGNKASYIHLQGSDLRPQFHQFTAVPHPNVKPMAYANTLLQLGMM
Beta apoptosis: beta cell apoptosis inhibition; protection from apoptosis, % (test concentration not listed); INS-1E cytokine-induced death, ATP luminescence, 48 h; percent of positive-control rescue, neutral wells zero; AID 435005; actives 0.8% (n = 300,000);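 active = Every replicate reaches about 75%, or at least half do and their mean reaches it too, limit read from the data; inconclusive = At least half of replicates reach the limit but their mean does not; inactive = Under half of replicates reach the limit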;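 also: 0% = cytokine-treated negative control wells and 100% = positive control rescue; higher means more ATP so stronger rescue from cytokine killing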
PP1 counter: counter-screen for PP5 inhibitors: inhibitors of human PP1-alpha. P62136. purified PP1alpha, OMFP fluorescence. inhibition, % at 6.7 µM. actives 0.9% (n = 320,000);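 active = inhibition above the mean inhibition of all tested compounds plus 3 SD, computed separately for each screening campaign, cut at about 15% in these data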
Mdm2 MdmX PPI: human Mdm2/MdmX binding inhibition. O15151+Q00987. SaOS-2 split-luciferase Mdm2/MdmX complementation, luminescence. inhibition, % at 8 µM. actives 3% (n = 330,000). AID 485346;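 active = inhibition of at least 50% at 8 µM in the primary screen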
An asterisk follows results filed as active; ? = inconclusive; / = no result shown. In the library only some 4.9% were active in any assay of this set; here they are far more common.

SMILES | CSC inhib | Calb FLC | PP5 inh | Beta apoptosis | PP1 counter | Mdm2 MdmX PPI
C[C@@H]1CC=C[C@H]2[C@H]1C(=O)N(Cc1ccccc1)[C@H]2c1ccc(F)c(-c2ccc(N(C)C)cc2)c1 | 33 | 4 | 3 | 1 | 16* | 33
O=C(Cc1c(F)cccc1Cl)N/N=C/c1cccnc1 | -12 | 9 | / | -3 | / | 15
c1ccc2sc(NN=C3CCCCCC3)nc2c1 | 20 | 106* | 1 | 3 | -4 | -59
S=C(Nc1cc(Cl)cc(Cl)c1)N1CCN(c2ccccn2)CC1 | 5 | -4 | / | -17 | / | 15
COC(=O)c1cc2c(N)c(C(=O)c3ccccc3)sc2nc1C(OC)OC | -7 | -7 | 1 | 2 | -1 | -28
Cc1ccnc(NC(=O)c2ccc([N+](=O)[O-])s2)c1 | 3 | 20 | 1 | 82* | -6 | -10
CC1CN(C(=O)N2CCCCC2)CCN1C(=O)N1CCCCC1 (configuration not stated) | -2 | 10 | 4 | 2 | -2 | -2
CN(C)c1nc(N/N=C/c2ccccc2O)nc(Nc2ccc(F)cc2)n1 | -1 | ? | 1 | 106* | -1 | 43
CC(C)Oc1ccc(C(CC(=O)O)n2cnnn2)cc1 (configuration not stated) | -1 | 10 | 3 | 2 | -4 | 4
Cc1ccc(CSc2nnc(NC(=O)C3=COCCO3)s2)cc1 | / | / | 2 | 2 | -1 | -1
C=C[C@@H]1c2c(F)cccc2N(S(=O)(=O)c2ccc(C)cc2)[C@H](c2ccc(C(=O)OC)cc2)C1(C#N)C#N | 15 | / | 2 | 5 | 5 | 14
Oc1c(Br)cc(Br)cc1CNc1cccc2cccnc12 | 14 | 81* | 3 | -15 | 8 | 25
CC(C)(C)c1ccccc1NC(=O)c1c(O)c2cccc3c2n(c1=O)CC3 | 39 | 82* | 1 | 3 | 6 | 12
CC(/C=C1\SC(=S)N(NC(=O)c2ccc(O)cc2)C1=O)=C\c1ccccc1 | 76* | -13 | 1 | 6 | 1 | -4
O=c1c(-c2nnc(SCc3ccc(Cl)cc3Cl)o2)cccn1Cc1ccccc1 | 4 | -9 | -2 | 2 | 16* | 8
CCOC(=O)N1CCN(S(=O)(=O)c2ccc(C(=O)N(CCN(CC)CC)c3nc4c(C)cccc4s3)cc2)CC1 | -7 | 2 | 4 | -1 | 1 | 19
COc1cccc(CNC(=O)c2ccccc2NC(=O)C2=C(C)OCCS2)c1OC | -3 | -41 | 2 | -2 | 1 | 15
Clc1ccc(CONc2ncnc3nonc23)c(Cl)c1 | 25 | 76* | 2 | 9 | -3 | -38
CCc1ccccc1NC(=O)C(CC)Sc1nc2cc3c(cc2c(=O)n1Cc1ccco1)OCO3 (configuration not stated) | 67 | 22 | -2 | / | 0 | 22
O=C(O)CCCC(=O)Nc1ccc(C(=O)NCc2cccnc2)cc1 | -1 | / | 0 | 101* | -1 | -44
COc1ccc(CCNC(=O)CSc2ccc3nnc(CCNC(=O)c4ccccc4)n3n2)cc1OC | -15 | -3 | 2 | -2 | -1 | 14
COc1ccc(NC(=O)c2cc(-c3ccccc3OC)on2)cc1 | 80* | -16 | 4 | 9 | 3 | /
Cc1ccc2c(C)c(C(=O)NCc3ccc(S(N)(=O)=O)cc3)oc2c1 | 2 | 0 | 2 | -5 | 1 | -1
CN(C)C1=NC[C@H](Cc2ccccc2)N1CCC1CCCC1 | 3 | / | 0 | 10 | 1 | 29
C[C@@H]1CCC(=O)N(CC[C@H](Sc2ccc(Br)cc2)c2ccccc2)CC1 | 97* | / | 5 | 11 | 4 | 21
SMILES | CSC inhib | Calb FLC | PP5 inh | Beta apoptosis | PP1 counter | Mdm2 MdmX PPI
CCN(CCNC(=O)C1CCCN(Cc2nc(-c3ccc(OC)cc3)oc2C)C1)c1ccccc1 (configuration not stated) | 2 | -21 | 3 | 0 | 1 | 48
CCOCC(=O)Nc1cc(C)on1 | -8 | -6 | -1 | -3 | -3 | 3
CN1C(=O)/C(=C/c2cccc(Cl)c2)Sc2ccc(C(=O)NCc3cccnc3)cc21 | 96* | -2 | 5 | 13 | 12 | 14
Cc1ccc(S[C@@H](CCN2CC[C@H](C(C)(C)C)CCC2=O)c2ccccc2)cc1 | 108* | -12 | 3 | -5 | -2 | 18
COc1ccccc1Nc1nc(-c2cccc([N+](=O)[O-])c2)cs1 | 74 | 46 | -2 | 25 | 0 | -11
CCCCCCCCC1CC(C(=O)Nc2ccccc2)C(=O)O1 (configuration not stated) | 18 | -3 | 6 | -1 | 5 | -1
CC(C)(C)c1ccc(NC(=O)N2CCCN(c3c(Cl)cncc3Cl)CC2)cc1 | 77* | 23 | 4 | 3 | 2 | 37
COc1cc(/C=C/C(=O)N2CCCC2)cc(OC)c1OC | 1 | -7 | 1 | -1 | 4 | 17
COc1cc(/C=C2\SC(=O)N(CC(=O)Nc3ccccc3F)C2=O)cc(Cl)c1O | 25 | 38 | 0 | 12 | 1 | 10
O=C([O-])c1cc(-c2ccccc2)cc(-c2ccccc2)[n+]1Cc1ccccc1 | 0 | 1 | 2 | 122* | 2 | 17
COc1cc(NC(=O)C(C)Oc2ccccc2)c(OC)cc1NC(=O)c1ccccc1 (configuration not stated) | -5 | 5 | 1 | / | 2 | 9
CCOC(=O)c1cnc(-n2nc(C)cc2C)nc1Nc1ccc(O)cc1 | -15 | -3 | -1 | 119* | 0 | 15
Cc1cc(C)cc(C(=O)Nc2cccc(NC(=O)c3ccco3)c2)c1 | -16 | -20 | / | 4 | / | 20
CC(C)(C)c1cc(Cl)ccc1OCCOCCN1CCCC1 | 93* | -18 | 2 | 4 | 1 | 21
COc1cc(C(C)=O)ccc1Oc1ncccn1 | 0 | -15 | 2 | -5 | -1 | 18
CCOc1ccc(NC(=O)c2cn(-c3ccc(OCC)cc3)c(=O)c3cc(OC)c(OC)cc23)cc1 | 8 | 86* | 8 | 1 | -5 | 19
CN(C)C1(CNC(=O)C2CCN(S(=O)(=O)c3ccccc3C(F)(F)F)CC2)CCCCC1 | -14 | 3 | 2 | 0 | 2 | -9
OC(COc1cccc2ccccc12)CN1CCN(c2ccc(Cl)cc2)CC1 (configuration not stated) | 77* | 9 | 1 | -2 | 2 | 24
COc1ccc(OC)c(-c2csc(NC(=O)Cc3cccs3)n2)c1 | 37 | -21 | 3 | 0 | -2 | 27
COc1cc(C2Nc3cccc4cccc(c34)N2)cc(OC)c1O | 10 | / | -1 | 5 | 36* | -1
C=CCn1c(O)c(N=NC(=O)OCC)c2ccccc21 | -10 | 6 | -1 | 3 | -2 | -4
Cc1cccc(S(=O)(=O)Nc2nc3ccccc3nc2NCc2ccc3c(c2)OCO3)c1 | / | 0 | 2 | / | 1 | 11
CN1C(=O)/C(=C/c2cn(CC(=O)N3CCCCC3)c3ccccc23)NC1=S | -1 | 112* | / | 2 | / | 11
